Compounds with a hit are over-represented: about 19% of the library has one in this group of screens.
Cycloheximide cs: Cycloheximide Counterscreen for Small Molecule Inhibitors of Shiga Toxin; cell reporter, cycloheximide protein synthesis inhibition counterscreen; max response, %; hit rate 12% among 300,000; in the data active means max response mostly above about 13%, no sharp cut-off; inactive means mostly below about 14%; further: read at 38.3 µM for the half of the compounds with a filed dose; 0% is about no effect
MARV entry inh: qHTS for inhibitors of binding or entry into cells for Marburg Virus | Marburg virus pseudotyped entry inhibition, cell reporter | Potency, µM (series often up to 37.8 µM), inactives show at the highest dose activity change, negative = inhibition, most hits filed as inhibitors | hit rate 1.8% among 300,000 | AID 540276, 2011; calls by dose curve; tested in HEK293 cells; further: potency means the concentration at half of the fitted maximal effect; on the % scale 0 is the no-effect control and ±100 the full control effect
Pf growth 96h: Primary qHTS for delayed death inhibitors of the malarial parasite plastid, 96 hour incubation | Potency, µM (titrated, usually from 28.7 µM), without a hit: at the highest dose activity change, negative = inhibition, usual class: inhibitors | P. falciparum luciferase reporter growth, 96 h | hit rate 6.9% among 320,000 | AID 504834, 2011; further: potency means the concentration at half of the fitted maximal effect; on the % scale 0 is the no-effect control and ±100 the full control effect
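Compounds incubated with erythrocytes infected by luciferase-expressing P. falciparum (2% hematocrit, 0.05% parasitemia final) for 96 hours, 37 C in 5% CO2. Growth inhibition scored as decreased luciferase luminescence.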
LASV entry inh: qHTS for Inhibitors of binding or entry into cells for Lassa Virus; hit rate 1.2% among 300,000; Potency, µM (doses to about 37.9 µM), inactives show at the highest dose activity change, negative = inhibition, actives largely listed as inhibitors; AID 540256, 2011; Lassa virus pseudotype entry inhibition, cell reporter; calls by dose curve; tested in HEK293 cells; further: potency means the concentration at half of the fitted maximal effect; on the % scale 0 is the no-effect control and ±100 the full control effect; nearly all actives have a fitted effect of over 50% in size
Pf growth 48h: Primary qHTS for delayed death inhibitors of the malarial parasite plastid, 48 hour incubation. hit rate 5.9% among 310,000. P. falciparum luciferase growth in erythrocytes, 48 h. Potency, µM (highest dose often 28.7 µM), for inactives: top-dose activity change, negative = inhibition, hits mostly inhibitors; further: potency means the concentration at half of the fitted maximal effect; on the % scale 0 is the no-effect control and ±100 the full control effect
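Compounds are pin-transferred into medium, infected erythrocytes (2% hematocrit, 0.1% parasitemia final) are added, and plates sit one parasite generation at 37 C in 5% CO2. Detection reagent is then added and luminescence measured.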
Shiga toxin inh: A qHTS for Small Molecule Inhibitors of Shiga Toxin; hit rate 9.2% among 290,000; Vero cells, Shiga toxin protein synthesis inhibition reporter; inhibition, % at 38.7 µM; in the data active means inhibition mostly above about 28%, no sharp cut-off; inactive means mostly below about 43%; further: 0% is about no effect
Starred values were filed as active, the others as inactive; i = inactive; ? = inconclusive; / = no result given; ! = not confirmed by another sample; [ ] = another dose, or the depositor's remark. Unless noted, the call rests on the fitted dose curve; in most records, active means well fitted inhibition curve with a large enough effect; inconclusive means small, poorly fitted or top-dose-only effect, or another doubt; inactive means no such curve, though single readings can be large or run the other way.

SMILES	Cycloheximide cs	MARV entry inh	Pf growth 96h	LASV entry inh	Pf growth 48h	Shiga toxin inh
CCOc1ccc(-c2c[n+]3c(n2-c2ccccc2)CCCCC3)cc1	10	?	0.93µM*	?	1.2µM*	31
C#CC[N+](C)(C)C(C#Cc1ccccc1)CC=C (stereo not given)	-4	-4%	5.9µM*	22%	9.3µM*	-12
COc1ccccc1NC(=O)CSc1nnc(C)n1CCc1ccccc1	1	-9%	10µM*	-3%	?	-2
COc1cccc(-c2nc3sc4c(c3c(=O)[nH]2)CCCCC4)c1	21*	5%	448%	15%	349%	75*
CCN(CC(=O)Nc1cc(S(=O)(=O)N2CCOCC2)ccc1Cl)Cc1ccccc1	/	/	12µM*	/	12µM*	/
CCCN1C(=O)/C(=C/c2cc(C)n(C)c2C)SC1=Nc1ccc(OC)cc1	-2	?	13µM*	?	?	-14
Cc1cccc(-n2cnc3cc(C(=O)N4CCCCC4)ccc32)c1	41*	5%	/	14%	1%	100*
COc1ccc(C(=O)N2CCCCCC2)cc1OC1CCN(C(C)=O)CC1	5	7%	10µM*	0%	37%	-3
COC(=O)c1ccc(CN(C)S(=O)(=O)c2cccs2)cc1	56*	17%[46.1 µM]	43%	16%	44%	76*
O=C(O)C1C2CCC(C2)C1C(=O)Nc1cccc([N+](=O)[O-])c1 (stereo not given)	-4	8%[46.1 µM]	?	-14%[46.1 µM]	10%[0.00184 µM]	-10
CCCc1cc(-c2nc(-c3ccc(Cl)cc3)cs2)ccn1	30	0%	0%	-2%	21%	14
C=CCn1c(C)cc(C(=O)COC(=O)c2cncc(Br)c2)c1C	/	/	98%	/	250%	/
COC(=O)c1ccccc1NC(=S)N(Cc1ccc2c(c1)OCO2)Cc1cc2cc(C)ccc2[nH]c1=O	-1	?	5%	-10%	?	-4
Cc1cccc(Sc2ccc([N+](=O)[O-])cc2[N+](=O)[O-])n1	-1	-29%	8.3µM*	-26%	?	1
CCOC(=O)Cc1cc(=O)[nH]c(Nc2nc3ccccc3o2)n1	18	?	?	2%	?	77*
C/C(=N/NC(=O)c1ccncc1)c1ccc(NC(=O)c2ccccc2)cc1	9	/	?	/	42%	22
Cc1cc(N)n(-c2ccccn2)n1	17*	26%	39%	10%	53%	72*
CCOc1ccccc1NC(=O)CCNS(=O)(=O)c1cccc2nsnc12	-2	-2%[46.1 µM]	-4%	0%	18%	-4
C[N+](C)(CC#Cc1ccccc1)CC(=O)c1ccccc1	-1	5%	170%	-16%	?	-5
Cc1cccc(OCc2nc(-c3ccc(Br)o3)no2)c1	13	16%[46.1 µM]	-9%	?	24%	92*
CCN(CC)C(=O)c1c(C)nc2ccccn12	1	3%	-20%	8%	/	14
CC(C)(C)n1ncc2c(=O)n(Cc3cccc(Cl)c3)cnc21	33*	/	?	/	37%	46*
CCN(C(=O)c1cccn(Cc2ccccc2C)c1=O)c1ccccc1	/	/	/	9%[46.1 µM]	/	/
Nc1nc(-c2ccco2)nn1S(=O)(=O)c1ccc(Cl)cc1	-1	-27%[46.1 µM]	3%	-4%	9%	-15
CC1=CC(C)(C)N2C(=O)C3(C(C#N)=C(N)Oc4cc(C)oc(=O)c43)c3cccc1c32 (stereo not given)	-2	-19%[46.1 µM]	15µM*	9%	?	-7
Clc1ccc2c(c1)C(N1CCNCC1)=Nc1ccccc1O2	-1	10µM*!	?	?	?	-12
CCCCN(C)C(=O)c1cc2cc([N+](=O)[O-])cc(OC)c2oc1=O	12	28%[46.1 µM]	-15%	15%	10%	-11
CCCCC(=O)Nc1ccc(C(=O)Nc2ccc(OC)cc2[N+](=O)[O-])cc1	1	?	3.7µM*	-6%	-22%	15
